Reference: PubChem BioAssay (NCI)
The panel holds about 83,000 compounds, 20% with a hit somewhere; the sample as a whole holds those more often.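 For each line, cells grew in 96-well plates with the test compound present at a single concentration for 48 hours.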 Values without a mark were called inactive. The source made the active and inactive calls.

tested on: CCRF-CEM leukemia; test: NCI-60 one-dose screen, 48 h (100 = growth as untreated, 0 = no growth, -100 = all killed); conditions: 10 µM unless noted
Description: Growth inhibition of the CCRF-CEM human tumor cell line is measured as a screen for anti-cancer activity. Cells are grown in 96 well plates and exposed to the test compound for 48 hours. Compounds are tested at a single concentration, which is 10^-5 M for most compounds. The reported endpoint is percent growth (GI% or GIPRCNT), where numbers from 0 - 100% represent growth inhibition, and numbers from -100% - 0 represent cell death. For example, a value of 40 represents 60% growth inhibition. A value of 0 means no net growth occurred over the course of the experiment. A value of -40 indicates 40% of cells at the beginning of the experiment died by the end of the experiment. A value of -100 means all cells are dead at the end of the experiment.
NCI-60 Human Tumor Cell Lines Screen was performed using the standard one-dose NCI protocol, which is described in more detail at https://dtp.cancer.gov/discovery_development/nci-60/default.htm.
Compounds with GIPRCNT values below 10 were considered active. Activity score was based on GIPRCNT using the following formula: […]
Score is 0 for GIPRCNT values of 100 or above, 50 for GIPRCNT values of 0, and 100 for GIPRCNT values of -100.

Row | Compound | growth
1 | CC(=O)Nc1cccc(-n2cnc3cc(-c4ccc(O)cc4)ccc32)c1 | 23.6%
2 | N#Cc1c(-c2ccccc2)cc(-c2c[nH]c3ccccc23)nc1-c1c[nH]c2ccccc12 | 103%
3 | O=C(Nc1ccc(Cl)cc1)Nc1nc2ccc([N+](=O)[O-])cc2s1 | 4.8% (active)
4 | O=C1Nc2cc(OC(F)(F)F)ccc2Oc2ccc(-c3ccnc(N4CC[C@H](O)C4)c3)cc21 | 12.6%
5 | CS(=O)(=O)c1ccc2c(c1)c1c(n2Cc2ccc(Cl)cc2)CCCC1 | 81.9%
6 | COc1ccc(C(=O)n2cc(C=O)c3ccccc32)cc1 | 103%
7 | N=c1c2cc(-c3ccccc3)oc2ncn1/N=C/c1ccccc1 | 64%
8 | O=C1Nc2ccc(Cl)cc2/C1=C/c1ccc(OCc2ccc(Br)cc2F)cc1 | 94.2%
9 | CCNC(=NCCCN(C)C)N/C(N)=N/c1nc2ccccc2s1 | 82.3%
10 | COc1ccc([C@H]2c3[nH]c4ccccc4c3C[C@@H]3C(=O)N(C4CCN(Cc5ccccc5)CC4)CC(=O)N23)c(OC)c1 | 61.8%
11 | Cc1ccccc1/C=C/c1nn2c(-c3ccoc3C)nnc2s1 | 108%
12 | CCOC(=O)/C(F)=C/C1CC1CCc1cccc(C(F)(F)F)c1 (stereo not given) | 110%
13 | CC(=O)Nc1nc2c(s1)C1=CC[C@H]3[C@@H]4CC[C@H](C(C)=O)[C@@]4(C)CC[C@@H]3[C@@]1(C)CC2 | 49%
14 | CNC(=O)c1cc(Oc2ccc3nc(NC(=O)c4ccc(CN5CCN(C)CC5)c(C(F)(F)F)c4)sc3c2)ccn1 | 49.9%
15 | CN(C)CCn1c2ccc(N)cc2c2nc3ccccc3nc21 | 29.5%
16 | Cc1ccc(/C=C/c2nn3c(-c4ccco4)nnc3s2)cc1 | 98.9%
17 | C=CCn1c(SCC(=O)Nc2cccc(C(=O)/C=C/c3ccc(Cl)cc3)c2)nc2ccccc2c1=O | 96.6%
18 | CCN1CCN(c2cc(C(=O)Nc3nc4ccc(Oc5ccnc(C(=O)NC)c5)cc4s3)cc(C(F)(F)F)c2)CC1 | 65%
19 | COc1ccccc1/C=C/C=N/NC1=NC2C(S1)N(C)C(=O)N2c1ccccc1 (stereo not given) | 14.3%
20 | COc1ccc(NS(=O)(=O)c2ccc(-c3cnc(C4CC4)o3)cc2)cc1Cl | 17.2%

Row | Compound | growth
21 | CCc1ccc(NC(=O)N[C@@H](Cc2cccc(F)c2)C(=O)N[C@@H]2C(=O)N3CCC[C@H]3C(=O)N3CCCC[C@H]3C(=O)N[C@@H](C)C(=O)N3C[C@H](C)C[C@H]3C(=O)O[C@H]2C)c(F)c1 | 33.9%
22 | Cc1cccc(NC(c2cc3cccc4ccc5cccc2c5c43)c2nnnn2C(C)(C)C)c1C (stereo not given) | 95%
23 | O=C(COc1ccc(/C=C2\SC(=O)NC2=O)cc1)Nc1ccc(C(=O)/C=C/c2cc3ccccc3nc2Cl)cc1 | 35.4%
24 | COc1ccc(N)cc1C(=O)Nc1cccc(-c2cc(=O)c3c(OC)c(OC)c(OC)cc3o2)c1 | 34%
25 | CC(C)C[C@H]1C(=O)O[C@H](C(C)C)C(=O)N(C)[C@@H](C(C)C)C(=O)O[C@H](C(C)C)C(=O)N(C)[C@@H](C(C)C)C(=O)O[C@H](C(C)C)C(=O)N1C | 11.3%
26 | C/C(=C(/c1ccc(O)cc1)c1ccc(OCCN2CCCC2)cc1)c1ccc(Cl)cc1 | 43.6%
27 | CC[C@@](C)(NC(=O)C(C)(C)NC(=O)[C@@H](NC(=O)[C@@H]1CCCN1C(=O)C(C)(C)NC(=O)[C@H](CC(C)C)NC(=O)CNC(=O)C(C)(C)NC(=O)[C@@H](NC(=O)C(C)(C)NC(=O)[C@H](CCC(N)=O)NC(=O)[C@H](C)NC(=O)C(C)(C)NC(=O)[C@H](C)NC(=O)C(C)(C)NC(=O)[C@@H]1CCCN1C(=O)C(C)(C)NC(C)=O)C(C)C)C(C)C)C(=O)N[C@@H](CCC(N)=O)C(=O)N[C@@H](CCC(N)=O)C(=O)N[C@H](CO)Cc1ccccc1 | 35.6% [4.25 µM]
28 | COc1cc(/C=C/C(=O)c2ccc(N3CCN(C)CC3)cc2)ccc1F | 53.8%
29 | Nc1n[nH]c2cccc(C#Cc3cccc(NC(=O)c4cccc(OC(F)(F)F)c4)c3)c12 | 76.2%
30 | CN(C)c1ccc(/C=N/Nc2nc(N/N=C/c3ccc(N(C)C)cc3)nc(N3CCOCC3)n2)cc1 | 13.3%
31 | C/C(=C(/c1ccc(O)cc1)c1ccc(OCCN2CCCCCC2)cc1)c1ccccc1 | 60%
32 | COc1ccc2c(C3=C(c4cn(C)c5ccccc45)C(=O)NC3=O)coc2c1 | 18.8%
33 | CN1C(=O)/C(=C/C=C/c2ccco2)SC1=S | 60.8%
34 | COc1ccc(/C=N/Nc2nc(N/N=C/c3ccc(OC)cc3O)nc(N3CCOCC3)n2)c(O)c1 | 27.1%
35 | CS(=O)c1nccc(-c2c(-c3ccc(F)c(OCCc4ccccc4)c3)nc3sccn23)n1 (stereo not given) | 49.8%
36 | CC(=O)C1=NN(c2ccc(Cl)cc2)C(=O)CN1C | 104%
37 | COc1ccc2c(c1)oc1c3[nH]c4ccccc4c3c3c(c21)C(=O)N(O)C3=O | 6.73% (active)
38 | O=C1[C@H]2Cc3c([nH]c4ccccc34)[C@@H](c3c(Cl)cccc3Cl)N2C(=O)CN1C1CCN(Cc2ccccc2)CC1 | 21.7%
39 | NS(=O)(=O)c1ccc(-n2cc(CC=O)nn2)cc1 | 110%
40 | C=C(C)[C@@H]1CC[C@]2(COS(C)(=O)=O)CC[C@]3(C)[C@H](CC[C@@H]4[C@@]5(C)CCCNC(C)(C)[C@@H]5CC[C@]43C)[C@@H]12 | 71.4%
